40 molecules from PubChem BioAssay (NCATS) can be followed below.

For experiment [1], the system named is Zika virus NS2B-NS3 protease (unlinked complex). The experiment is described as follows: Primary screen GU Rhodamine qHTS for Zika virus inhibitors: Unlinked NS2B-NS3 protease assay (AID 1347159). Note: nearly all actives have a fitted effect of over 60% in size. The essentials:
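Noncovalent NS2B hydrophilic domain/NS3 protease complex (25 nM final) in 10 mM Tris-HCl pH 8.0, 0.01% Tween 20, preincubated 15 min with compounds (up to 114 microM), then 1.5 microM Rhodamine110 substrate. Fluorescence change over 15 min fitted to 4-parameter Hill.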

Experiment [2] has as its system Zika virus NS2B-NS3 protease (linked construct). The experiment is described as follows: Primary screen NINDS Rhodamine qHTS for Zika virus inhibitors (AID 1347160). Note: nearly all actives have a fitted effect of over 55% in size. The method, boiled down:
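Purified NS2B-NS3 protease with the NS2B hydrophilic domain joined by a flexible linker (25 nM) in 10 mM Tris-HCl pH 8.0, 0.01% Tween 20, preincubated 15 min at RT with compound; Rhodamine110 peptide substrate 1.5 µM; fluorescence change over 15 min; 4-parameter Hill fit.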

Records with an inconclusive call do not appear. A number with no mark means an inactive call. Calls of active or inactive are those of the source. Calls come from the whole dose curve; as a rule, active = well fitted inhibition curve with a large enough effect; inconclusive = small, poorly fitted or top-dose-only effect; inactive = no such curve, though single readings can be large or run the other way.
% is set by controls: 0 for no effect and ±100 for the full control effect; potency is the fitted concentration of half-maximal effect.

`CCCN1CCN(c2ccc(C(=O)NC3(C(=O)NCC#N)CCCCC3)cc2)CC1`: the Potency result in experiment [1] and in experiment [2] was “inactive” throughout.
For the molecule `C[C@@H]1O[C@@H](O[C@@H]2[C@@H](O)[C@@H](O[C@]3(CO)O[C@H](CO)[C@@H](O)[C@@H]3OC(=O)/C=C/c3ccc(O)cc3)O[C@H](CO)[C@H]2OC(=O)/C=C/c2ccc(O)cc2)[C@H](O)[C@H](O)[C@H]1O[C@@H]1O[C@@H](C)[C@H](O[C@@H]2OC[C@](O)(CO)[C@H]2O)[C@@H](O)[C@H]1O`, the Potency result in experiment [1] and in experiment [2] was “inactive” in each case.
In the case of `CC1CC(=O)C2=C(CCC3(O)C(O)c4c(O)cccc4C(=O)C23O)C1` (stereo not given), the Potency entry in experiment [1] and in experiment [2] was “inactive” each time.
Take `COc1cc(O)c2c(c1)C1=C[C@H](O)[C@@H](O)C[C@]1(C)OC2=O`: the Potency entry in experiment [1] and in experiment [2] was “inactive” each time.
Take `C=C1CCC2C(C)(C)C(O)CCC2(C)C1CCC(C)CCOC(C)=O` (stereo not given): the Potency in experiment [1] was 22.4 µM (active). In addition, in experiment [2], the Potency entry is “inactive”.
With `CO[C@@H](C)Cn1c(=O)n(C)c2cnc3ccc(-c4cncc(C(C)(C)O)c4)cc3c21`, the Potency result in experiment [1] and in experiment [2] was “inactive” throughout.
For the molecule `CC(C)(O)/C=C/C1=CC(=O)[C@@](C)(O)C[C@H]1O`, the Potency entry in experiment [1] and in experiment [2] was “inactive” throughout.
With `CC1=CCC(C(C)(C)O[C@@H]2O[C@H](CO[C@@H]3O[C@@H](C)[C@H](O)[C@@H](O)[C@H]3O)[C@@H](O)[C@H](O)[C@H]2O)CC1` (stereo not given in full), the Potency entry in experiment [1] and in experiment [2] was “inactive” in each case.
As to `CC1=CC(=O)C2C(C)(C)CCC[C@]2(C)[C@H]1CO` (stereo not given in full), the Potency result in experiment [1] and in experiment [2] was “inactive” throughout.
For the molecule `Nc1nc2c(ncn2[C@@H]2O[C@@H]3COP(=O)(O)O[C@H]3[C@H]2O)c(=O)[nH]1`, the Potency entry in experiment [1] and in experiment [2] was “inactive” each time.
Consider `FC(F)(F)c1cc(-c2ncn(/C=C\c3nnco3)n2)cc(C(F)(F)F)c1`, for which the Potency entry in experiment [1] and in experiment [2] was “inactive” each time.
`COC(=O)Cc1cc2c(c([N+](=O)[O-])c1)N(C(=O)CC[C@H](N)C(=O)O)CC2`: the Potency result in experiment [1] and in experiment [2] was “inactive” in each case.
As to `COc1c/c(=C2\C=c3ccccc3=N2)[nH]/c1=C\c1[nH]c(C)cc1C`, the Potency entry in experiment [1] and in experiment [2] was “inactive” in each case.
Consider `CO[C@H]1C[C@@H]2CC[C@@H](C)[C@@](O)(O2)C(=O)C(=O)N2CCCC[C@H]2C(=O)O[C@H]([C@H](C)C[C@@H]2CC[C@@H](OP(C)(C)=O)[C@H](OC)C2)CC(=O)[C@H](C)/C=C(\C)[C@@H](O)[C@@H](OC)C(=O)[C@H](C)C[C@H](C)/C=C/C=C/C=C/1C`, for which the Potency entry in experiment [1] and in experiment [2] was “inactive” throughout.
Regarding `C[C@@H]1O[C@@H](OC[C@H]2O[C@@H](Oc3cc(O)cc4c3C(=O)C(O)(Cc3ccc(O)cc3)O4)[C@H](O)[C@@H](O)[C@@H]2O)[C@H](O)[C@H](O)[C@H]1O` (stereo not given in full), the Potency entry in experiment [1] and in experiment [2] was “inactive” in each case.
Consider `NC(=O)c1cccc(-c2cc(OC(=O)NC3CCCCC3)ccc2O)c1`, for which the Potency result in experiment [1] and in experiment [2] was “inactive” each time.
Consider `CC1(C)CC[C@]2(C(=O)OC3OC(CO)C(O)C(O)C3O)CC[C@]3(C)C(=CCC4[C@@]5(C)CC[C@H](OC6OC(C(=O)O)C(O)C(OC7OC(CO)C(O)C(O)C7O)C6O)C(C)(C)C5CC[C@]43C)C2C1` (stereo not given in full), for which the Potency result in experiment [1] and in experiment [2] was “inactive” each time.
In the case of `CC1CCC2(C=O)C(CO)=CCCC2C1(C)CC(=O)O` (stereo not given), the values for the Potency in experiment [1] and in experiment [2] were 11.2 µM (active) and 12.6 µM (active), respectively.
Turning to `C=CC(C)(O)CC[C@H]1C(=C)CCC2[C@](C)(C(=O)O)CCC[C@@]21C` (stereo not given in full), the Potency result in experiment [1] and in experiment [2] was “inactive” each time.
With `CC1CCN(C(=O)CC#N)CC1N(C)c1ncnc2[nH]ccc12` (stereo not given), the Potency result in experiment [1] and in experiment [2] was “inactive” throughout.
With `CC1OC(OC2C(C)OC(OC3C(OC(=O)C45CCC(C)(C)CC4C4=CCC6C7(C)CCC(OC8OC(C(=O)O)C(O)C(O)C8OC8OC(CO)C(O)C(OC9OC(C)C(O)C(O)C9O)C8O)C(C)(CO)C7CCC6(C)C4(C)CC5)OC(CO)C(O)C3O)C(O)C2O)C(O)C(O)C1O` (stereo not given), in experiment [1], the activity change, negative = inhibition is 1.27% [at 19.1 µM]. Also, the outcome in experiment [2] was “inactive [at 10.7 µM]”.
With `Nc1ccc(/C=C/C(=O)NCc2cc3cc(-c4ccc(C(=O)N5CCC(F)(F)CC5)cc4)cc(-c4ccc(F)cc4)c3o2)cn1`, the Potency result in experiment [1] and in experiment [2] was “inactive” each time.
For `COC(=O)C12CCC(C)C(C)C1C1=CCC3C4(C)CCC(OC(C)=O)C(C)(C)C4CCC3(C)C1(C)CC2` (stereo not given), the Potency entry in experiment [1] and in experiment [2] was “inactive” throughout.
Consider `COc1cc(C(=O)NC2CCN(C)CC2)ccc1Nc1ncc2c(n1)N(C1CCCC1)CC(F)(F)C(=O)N2C`, for which the Potency result in experiment [1] and in experiment [2] was “inactive” each time.
For `CSc1ccc(C(=O)N[C@@H]2CCCC[C@@H]2NC(=O)CNC(=O)c2cc(C(F)(F)F)ccc2NC(=O)NC(C)C)cc1`, the Potency result in experiment [1] and in experiment [2] was “inactive” in each case.
`OC[C@H]1O[C@@H](OCCc2ccc(O)cc2)[C@H](O[C@@H]2OC[C@](O)(CO)[C@H]2O)[C@@H](O)[C@@H]1O`: the Potency entry in experiment [1] and in experiment [2] was “inactive” in each case.
For `CC(C)C1=CC2C(CC[C@]2(C)O)[C@](C)(O)CC1` (stereo not given in full), the Potency result in experiment [1] and in experiment [2] was “inactive” in each case.
Regarding `C[C@@H]([C@@H](O)c1ccc(O)cc1)N1CCC(O)(c2ccccc2)CC1`, the Potency result in experiment [1] and in experiment [2] was “inactive” in each case.
In the case of `COC(=O)CCSCc1ccc(-c2onc(C)c2NC(=O)OC(C)c2ccccc2Cl)cc1` (stereo not given), the Potency result in experiment [1] and in experiment [2] was “inactive” each time.
Turning to `Cc1c(F)cc(C(=O)NC2CC2)cc1-c1c(F)cn2c(C(C)(C)C)nnc2c1F`, the Potency entry in experiment [1] and in experiment [2] was “inactive” throughout.
For `O=C1C=CC(O)(/C=C/C(=O)OC[C@H]2O[C@@H](Oc3ccc(O)cc3)[C@H](O)[C@@H](O)[C@@H]2O)C=C1`, the Potency result in experiment [1] and in experiment [2] was “inactive” in each case.
Turning to `CC1=C(C)C(=O)OC(C(C)C2CCC3C4C5OC5C5(O)CC(OC6OC(CO)C(OC7OC(C)C(O)C(O)C7O)C(O)C6O)CC(O)C5(C)C4CCC23C)C1` (stereo not given), the Potency result in experiment [1] and in experiment [2] was “inactive” each time.
In the case of `COc1cc(N)c(Cl)cc1C(=O)NC[C@@H]1CCN2CCC[C@@H]12`, the Potency result in experiment [1] and in experiment [2] was “inactive” each time.
In the case of `O=C(O)Cc1cn(C2OCC(O)C(O)C2O[C@@H]2O[C@H](CO)[C@@H](O)[C@H](O)[C@H]2O)c2ccccc12` (stereo not given in full), the Potency result in experiment [1] and in experiment [2] was “inactive” throughout.
Regarding `CC1=C2C(O)C(=O)OC(c3ccoc3)C2(C)CCC1O` (stereo not given), the Potency entry in experiment [1] and in experiment [2] was “inactive” throughout.
In the case of `CC(=O)O[C@@H]1C[C@H](O)[C@@]23CO[C@H](O)[C@]1(C)C2C[C@@H](O)[C@]1(C)C3C(=O)[C@H](OC(C)=O)[C@@]2(C)[C@H](c3ccoc3)C[C@H]3O[C@]321` (stereo not given in full), the Potency entry in experiment [1] and in experiment [2] was “inactive” each time.
In the case of `OC1CCC(Nc2ncc3nc(Nc4c(F)cc(F)cc4F)n([C@H]4CCOC4)c3n2)CC1` (stereo not given in full), the Potency entry in experiment [1] and in experiment [2] was “inactive” in each case.
As for `CCc1c(C)nc2c(-c3cnn(-c4cc(CO)ccn4)c3)c[nH]n2c1=O`, the Potency entry in experiment [1] and in experiment [2] was “inactive” in each case.
In the case of `CC(C)[C@@](C)(O)[C@@H]1CN(c2nc(-c3[nH]nc4ncccc34)c(F)cc2Cl)CCN1`, the Potency entry in experiment [1] and in experiment [2] was “inactive” throughout.
For the molecule `COC(=O)c1ccnc(-c2cc(C(=O)NCCc3ccccc3)ccn2)c1`, the Potency result in experiment [1] and in experiment [2] was “inactive” throughout.
